Reference: PubChem BioAssay (NCI)
About 83,000 compounds went through this panel and 20% of them were active in at least one assay; those are over-represented in the sample as a whole.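 Cell lines were cultured in 96-well plates, exposed to a single compound concentration, and assessed for percent growth 48 hours later.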 Active and inactive are the calls of the source. The calls were made as follows: active = growth percent below 10; inactive = the rest.

Legend:
Assay in all cases: NCI-60 one-dose screen, 48 h (100 = growth as untreated, 0 = no growth, -100 = all killed)
Details in all cases: 10 µM unless noted
T-47D breast = system: T-47D breast
BT-549 breast = system: BT-549 breast
MDA-MB-435 melanoma = system: MDA-MB-435 melanoma
SW-620 colon = system: SW-620 colon
MCF7 breast = system: MCF7 breast
HCT-116 colon = system: HCT-116 colon
HCC-2998 colon = system: HCC-2998 colon
KM12 colon = system: KM12 colon

Measured: growth

CCN(CC)c1ccc(-c2cc(-c3cc(OC)c(OC)c(OC)c3)nc(N3CCOCC3)c2C#N)cc1
active: MDA-MB-435 melanoma -27.5%
inactive: T-47D breast 22.2% | BT-549 breast 38.6% | SW-620 colon 30.8% | MCF7 breast 29.8% | HCT-116 colon 10.5% | HCC-2998 colon 29.9% | KM12 colon 27.1%

C=CC(=O)Nc1cccc(-c2nc(SC)nc(Nc3cccc(OC)c3)c2C#N)c1
inactive: T-47D breast 38.5% | BT-549 breast 45.4% | MDA-MB-435 melanoma 43.4% | SW-620 colon 89.1% | MCF7 breast 52.2% | HCT-116 colon 54.4% | HCC-2998 colon 82.3% | KM12 colon 87.9%

O=C1c2cc3c(cc2-c2c1c1cc(F)c(F)cc1c(=O)n2CCCn1ccnc1)OCO3
active: T-47D breast 4.88% | MDA-MB-435 melanoma 8.57% | SW-620 colon 8.92% | MCF7 breast -1.22% | HCT-116 colon -12.8% | KM12 colon 3.55%
inactive: BT-549 breast 12.5% | HCC-2998 colon 13.5%

Nc1ccc(-c2cc3c(NCc4ccccc4)ncnc3s2)cc1
inactive: T-47D breast 52.4% | BT-549 breast 78.2% | MDA-MB-435 melanoma 93.7% | SW-620 colon 105% | MCF7 breast 72.5% | HCT-116 colon 95.6% | HCC-2998 colon 92.6% | KM12 colon 88.6%

CCOc1cc2ncc(C#N)c(Nc3ccc(OCc4cccc(F)c4)c(Cl)c3)c2cc1NC(=O)CC1CCSS1 (stereo unspecified)
inactive: BT-549 breast 44.6% | SW-620 colon 90.4%
active: T-47D breast -0.0513% | MDA-MB-435 melanoma -26.4% | MCF7 breast 2.9% | HCT-116 colon -24.7% | HCC-2998 colon -25.1% | KM12 colon -67.6%

O=C(N(c1ccccc1)c1ccccc1)n1ccc2nc(Cl)nc(Cl)c21
inactive: T-47D breast 34.2% | BT-549 breast 47.2% | MDA-MB-435 melanoma 37.9% | SW-620 colon 51.1% | MCF7 breast 32.5% | HCT-116 colon 49.6% | HCC-2998 colon 91.5% | KM12 colon 55.7%

O=[N+]([O-])c1cnc(N2CCN(CC3CC3)CC2)nc1N1CCN(CC2CC2)CC1
inactive: T-47D breast 100% | BT-549 breast 88.9% | MDA-MB-435 melanoma 98.1% | SW-620 colon 90.9% | MCF7 breast 96.4% | HCT-116 colon 86% | HCC-2998 colon 99% | KM12 colon 100%

CC(C)C[C@@H](NC(=O)[C@@H](Cc1ccccc1)NC(=O)c1cnccn1)B1Oc2ccc(C[C@H](NC(=O)[C@H](Cc3ccc4c(c3)OB([C@@H](CC(C)C)NC(=O)[C@@H](Cc3ccccc3)NC(=O)c3cnccn3)O4)NC(=O)[C@@H](N)CC3CCC4OB([C@@H](CC(C)C)NC(=O)[C@@H](CC5CCCCC5)NC(=O)C5CNCCN5)OC4C3)C(=O)NCCCC[C@@H]3NC(=O)[C@@H](Cc4ccccc4)NC(=O)[C@H](CC(=O)O)NC(=O)CNC(=O)[C@H](CCCNC(=N)N)NC3=O)cc2O1 (stereo partly specified)
active: T-47D breast -57.8% | BT-549 breast -66.8% | MDA-MB-435 melanoma -74.7% | SW-620 colon -49.5% | MCF7 breast -43.9% | HCT-116 colon -69.2% | HCC-2998 colon -95.7% | KM12 colon -51.5%

CSc1nc(NCCO)c(C#N)c(-c2cccc([N+](=O)[O-])c2)n1
inactive: T-47D breast 94.1% | BT-549 breast 96.6% | MDA-MB-435 melanoma 99.8% | SW-620 colon 101% | MCF7 breast 91.4% | HCT-116 colon 96.1% | HCC-2998 colon 102% | KM12 colon 98.3%

O=C1OC(c2ccccc2)C(O)=C1c1ccccc1 (stereo unspecified)
inactive: T-47D breast 111% | BT-549 breast 111% | MDA-MB-435 melanoma 105% | SW-620 colon 110% | MCF7 breast 95.4% | HCT-116 colon 107% | HCC-2998 colon 127% | KM12 colon 95.7%

CN1CCN(CCCOc2cccc3nc(Nc4cc(Cl)cc(Cl)c4)ccc23)CC1
active: T-47D breast -25.3% | MDA-MB-435 melanoma -46.5% | SW-620 colon -66.6% | MCF7 breast -80.3% | HCT-116 colon -26.6% | KM12 colon -71.9%
inactive: BT-549 breast 65% | HCC-2998 colon 30.2%

CC(O)CN1CC(O)=C(c2nc3ccccc3s2)C1=N (stereo unspecified)
active: HCC-2998 colon 8.02%
inactive: T-47D breast 104% | BT-549 breast 109% | MDA-MB-435 melanoma 98.9% | SW-620 colon 108% | MCF7 breast 96.3% | HCT-116 colon 109% | KM12 colon 117%

CN1CCN(c2ccc(Nc3c4ccccc4nc4ccccc34)cc2)CC1
inactive: T-47D breast 102% | BT-549 breast 112% | MDA-MB-435 melanoma 110% | SW-620 colon 106% | MCF7 breast 99.1% | HCT-116 colon 104% | HCC-2998 colon 113% | KM12 colon 105%

CC1=C[C@H]2c3c(c(O)c(O)c4oc5c(C)cccc5c(=O)c34)[C@H](c3cc(O)c(O)c4oc5c(C)cccc5c(=O)c34)[C@H]2C(C)(C)C1
active: MDA-MB-435 melanoma -17.3% | MCF7 breast 9.38% | HCT-116 colon 1.97% | KM12 colon 7.31%
inactive: T-47D breast 13.7% | BT-549 breast 27.2% | SW-620 colon 18.7% | HCC-2998 colon 11.2%

COc1ccc(-c2cc(-c3ccc(Nc4ccnc5cc(Cl)ccc45)cc3)nc(N3CCOCC3)n2)cc1
inactive: BT-549 breast 45.8% | MDA-MB-435 melanoma 10.1% | MCF7 breast 22.7% | HCT-116 colon 52.8% | HCC-2998 colon 98.8% | KM12 colon 44.9%
active: T-47D breast -23% | SW-620 colon 8.98%

CSc1nc(NCc2ccccc2)c(C#N)c(-c2cccc([N+](=O)[O-])c2)n1
inactive: T-47D breast 82.8% | BT-549 breast 95.8% | MDA-MB-435 melanoma 99.4% | SW-620 colon 96.5% | MCF7 breast 91.8% | HCT-116 colon 87.1% | HCC-2998 colon 107% | KM12 colon 98.2%

Oc1ccc(N=Cc2ccccc2O)cc1
inactive: T-47D breast 89.4% | BT-549 breast 78.3% | MDA-MB-435 melanoma 110% | SW-620 colon 99.1% | MCF7 breast 92.8% | HCT-116 colon 98.8% | HCC-2998 colon 116% | KM12 colon 88.8%

CCOc1cc2c(cc1OCC)C(c1cc(OC)c(O)cc1Cl)NCC2 (stereo unspecified)
inactive: T-47D breast 85.4% | BT-549 breast 102% | MDA-MB-435 melanoma 77.5% | SW-620 colon 99.3% | MCF7 breast 93.5% | HCT-116 colon 76.3% | HCC-2998 colon 63.2% | KM12 colon 88.9%

Cn1cccc1-c1nc2c3c(ccc2[nH]1)C(=O)c1ccccc1C3=O
inactive: BT-549 breast 71.7% | MDA-MB-435 melanoma 105% | SW-620 colon 105% | MCF7 breast 11.6% | HCT-116 colon 83.7% | HCC-2998 colon 86.3% | KM12 colon 73.6%
active: T-47D breast -18.8%

O=C(N/N=C/c1ccccc1O)c1ccccc1Nc1ccnc(C(F)(F)F)c1
active: MCF7 breast 8.24%
inactive: T-47D breast 19.4% | BT-549 breast 30.1% | MDA-MB-435 melanoma 32.4% | SW-620 colon 35% | HCT-116 colon 14.4% | HCC-2998 colon 46% | KM12 colon 32.4%

OCC(O)c1nc2ccc3[nH]ncc3c2c2c1CCCC2 (stereo unspecified)
active: BT-549 breast -24.6% | SW-620 colon 3.04% | MCF7 breast 8.02% | HCT-116 colon 1.98% | KM12 colon 4.4%
inactive: T-47D breast 14% | MDA-MB-435 melanoma 17.4% | HCC-2998 colon 29.5%

C#CC(F)(F)[C@]1(O)CC[C@H]2[C@@H]3CCC4=CC(=O)CCC4=C3[C@@H](c3ccc(C4CC4)cc3)C[C@@]21C
inactive: T-47D breast 17.5% | BT-549 breast 73.1% | MDA-MB-435 melanoma 85.1% | SW-620 colon 18.5% | MCF7 breast 36.9% | HCT-116 colon 75.8% | HCC-2998 colon 92%
active: KM12 colon 6.36%

O=C1NC(=S)NC(=O)C1CC(=O)n1c(-c2ccccc2)nc2ccccc21
inactive: T-47D breast 95.3% | BT-549 breast 100% | MDA-MB-435 melanoma 102% | SW-620 colon 98.6% | MCF7 breast 80.4% | HCT-116 colon 104% | HCC-2998 colon 104% | KM12 colon 101%

COc1cc2c(cc1-c1c(C)noc1C)ncc1nc(C3CCOCC3)n([C@H](C)COC(F)F)c12
inactive: T-47D breast 46% | BT-549 breast 68.8% | MDA-MB-435 melanoma 40.6% | SW-620 colon 59% | MCF7 breast 19.2% | HCT-116 colon 40.4% | HCC-2998 colon 47.7% | KM12 colon 47%

COc1cc(/C=C/c2cc(/C=C/c3ccc(O)c(OC)c3)n(-c3c(Cl)cccc3Cl)c(=O)n2)ccc1O
active: MDA-MB-435 melanoma 4.57% | HCT-116 colon 4.63%
inactive: T-47D breast 24.1% | BT-549 breast 15.2% | SW-620 colon 10.4% | MCF7 breast 13.7% | HCC-2998 colon 41.8% | KM12 colon 12.1%

COc1nc2c(c(=O)n1C)CN(Cc1ccccc1)C=N2
active: BT-549 breast -4.81%
inactive: T-47D breast 67.1% | MDA-MB-435 melanoma 117% | SW-620 colon 99.6% | MCF7 breast 101% | HCT-116 colon 107% | HCC-2998 colon 113% | KM12 colon 98.9%

CC(=O)Nc1ccc(-n2c(O)c(/C=N/NC(=O)Cc3ccccc3Nc3c(Cl)cccc3Cl)sc2=S)cc1
inactive: T-47D breast 80.6% | BT-549 breast 104% | MDA-MB-435 melanoma 109% | SW-620 colon 96.5% | MCF7 breast 92.3% | HCT-116 colon 95.3% | HCC-2998 colon 106% | KM12 colon 105%
